Source: PubChem BioAssay
This is a sample that favours compounds with a hit; in the whole collection about 19% have one here.
TDP1 cell CPT: DT40-hTDP1 cell growth loss with CPT; chicken DT40 Tdp1-/-;hTDP1 cells + 20 nM CPT, ATP luminescence, 48 h; Potency, µM (highest dose often 46.2 µM), without a hit: at the highest dose activity change, negative = growth inhibition, most hits filed as inhibitors; 420,000 compounds, 12% hits; AID 686979; note: nearly all actives have a fitted effect of over 55% in size
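Chicken DT40 Tdp1-/- cells complemented with human TDP1, 400 cells/well, exposed to compounds plus 20 nM camptothecin for at least 48 h at 37 C; viability read as ATP content by CellTiter-Glo luminescence.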
KB-V1 MDR tox: kills drug-selected multidrug resistant KB-V1 cells. KB-V1 MDR cells viability, CellTiter-Glo, 72 h. Potency, µM (titrated, usually from 46.1 µM), usual class: cytotoxic. 400,000 compounds, 3.4% hits. AID 1347076; note: nearly all actives have a fitted effect of over 60% in size
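Drug-selected KB-V1 cells, grown in DMEM lacking phenol red with 10% FBS, receive compound titrations; after three days at 37 degrees C, surviving cell ATP is quantified by CellTiter-Glo luminescence and responses normalized and curve-fitted.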
HT1080 IDH1KD tx: toxicity to HT-1080 IDH1 knockdown cells (counter line); 360,000 compounds, 2% hits; AID 686971; Potency, µM (series often up to 46.1 µM), inactives show at the highest dose activity, negative = toxicity, hits mostly cytotoxic; HT-1080 IDH1 knockdown viability, ATP luminescence, 48 h;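 note: 0% = DMSO wells and -100% = cell-free medium wells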
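CellTiter-Glo luminescence after 48 h compound exposure at 37 degrees C of IDH1-knockdown HT-1080 cells in 5% FBS RPMI. %Activity scaled between DMSO wells and cell-free media wells, with curves fitted and assigned curve classes.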
HT1080NT lethal: kills 2HG-producing HT-1080-NT fibrosarcoma cells. 360,000 compounds, 1.6% hits. Potency, µM (doses to about 46.1 µM), for the others: at the top dose activity, negative = less viability, usual class: cytotoxic. AID 686970. HT-1080-NT fibrosarcoma viability, CellTiter-Glo ATP luminescence, 48 h;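 note: NT is the 2HG producing partner of a matched IDH1 knockdown line; 0% = DMSO-treated cells and -100% = media-only wells without cells; nearly all actives have a fitted effect of over 55% in size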
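A 48-hour cytotoxicity screen used HT-1080-NT cells plated 2 hours before compound delivery. ATP-based CellTiter-Glo luminescence measured viability, normalized to DMSO and no-cell controls.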
TDP1 cell noCPT: qHTS for Inhibitors of human tyrosyl-DNA phosphodiesterase 1 (TDP1): qHTS in cells in absence of CPT. DT40 Tdp1-/- hTDP1 cells, no CPT, ATP luminescence, 48 h. 420,000 compounds, 15% hits. Potency, µM (series often up to 46.2 µM), for inactives: at the highest dose activity change, negative = growth inhibition, actives largely listed as inhibitors; note: nearly all actives have a fitted effect of over 55% in size
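No-CPT arm: Tdp1-/-;hTDP1 DT40 cells (400/well) plus compounds, incubated ≥48 hr at 37 °C. Readout CellTiter-Glo luminescence.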
KB-3-1 cytotox: KB-3-1 parental cell cytotoxicity. KB-3-1 viability, CellTiter-Glo ATP luminescence, 72 h. Potency, µM (series often up to 46.1 µM), actives largely listed as cytotoxic. 400,000 compounds, 1.4% hits. AID 1347075; note: nearly all actives have a fitted effect of over 60% in size
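KB-3-1 cells, DMEM (no phenol red) + 10% FBS; compound by pin transfer, 72 h, 37 °C. Readout: CellTiter-Glo luminescence after 10 min. Data normalized, curve-fitted.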
* marks the source's active call; other numbers are inactive results; i = inactive; ? = inconclusive; · = no result shown. Calls come from the whole dose curve; as a rule, active = well fitted curve in the direction sought with a large enough effect; inconclusive = small, poorly fitted or top-dose-only effect, or another doubt; inactive = no such curve, though single readings can be large; an effect the other way counts as inactive or inconclusive. Unless noted, % is set by controls: 0 for no effect and ±100 for the full control effect; potency is the fitted concentration of half-maximal effect.

SMILES	TDP1 cell CPT	KB-V1 MDR tox	HT1080 IDH1KD tx	HT1080NT lethal	TDP1 cell noCPT	KB-3-1 cytotox
COc1ccc(-c2noc(N3CCC(C(=O)N4CCN(c5ccccc5F)CC4)CC3)n2)cc1	?	i	·	·	5.2µM*	i
CCN1C(=O)N/C(=C/c2ccc(C)o2)C1=O	23µM*	i	4%	17%	21µM*	i
CCOCCCNC(=O)Cn1nc(Cc2ccncc2)c2ccccc2c1=O	14%	i	10%	14%	-22%	i
COc1cc(CN2CCCC(N3CCN(c4ccc(F)cc4)CC3)C2)ccc1F (centres undefined)	21µM*	i	0%	1%	?	i
C#CCOCCOCCOCCNc1nc(N2CCN(C(=O)CCCCCCCCCCNC(=O)[C@@H](CCSC)n3cc(CCO)nn3)CC2)nc(N2CCN(C(=O)CCCCCCCCCCNC(=O)[C@@H]([C@H](C)O)n3cc(C)nn3)CC2)n1	6.5µM*	i	-13%	-6%	9.2µM*	i
O=C(N/N=C/c1cccs1)c1cc(-c2ccc3ccccc3c2)n[nH]1	?	?	?	?	21µM*	i
O=C(Nc1ccc(F)cc1Cl)C1Cc2ccccc2N1C(=O)c1ccccc1 (centres undefined)	-5%	i	·	·	-22%	i
Cc1scc(C(=O)NNC(=S)NC(C)c2ccccc2)c1C (centres undefined)	16µM*	i	9%	12%	21µM*	i
Cc1ccc(-c2nc(=Nc3c(C)cc(C)cc3C)sn2-c2ccccc2)cc1	5µM*	?	·	·	2.2µM*	?
CC(C)(CN1CCN(c2ccccc2)CC1)NS(=O)(=O)c1ccccc1	?	?	-8%	-21%	?	?
OCCN1CCN(c2cc(-c3ccc(CO)cc3)nc3ccnn23)CC1	-2%	i	5%	?	-10%	i
Cc1ccc(CNC(=O)N2CCC(CN3CCC(C)CC3)CC2)cc1	-2%	i	·	·	-15%	i
CC(=O)Nc1ccc(S(=O)(=O)NN=CCCc2ccccc2)cc1	7%	i	3%	4%	7%	i
COc1ccc(-c2nnc3ccc(SCC(=O)N4CCOCC4)nn23)cc1	-26%	i	-8%	-1%	-21%	i
CCOC(=O)c1sc2ccccc2c1S(=O)(=O)Nc1cccc(C(F)(F)F)c1	?	i	·	·	?	i
CCCS(=O)(=O)c1nc(S(=O)(=O)c2ccc(C)cc2)c(N2CCC(C(N)=O)CC2)s1	?	i	1%	18%	-14%	i
O=C1CC(c2ccccc2)Cc2nc(NCc3ccco3)ncc21 (centres undefined)	-29%	16µM*	-12%	-2%	?	i
C=C(C(=O)O)c1ccc2ccccc2c1	14%	i	·	·	9%	i
COc1ccc(NS(=O)(=O)c2cc(NC(=O)c3cnc(C)cn3)ccc2N2CCCCC2)cc1	?	i	-13%	-9%	?	i
O=C(COc1ccc2ccccc2c1)NC1CC(=O)N(c2ccccc2)C1 (centres undefined)	-20%	·	·	·	-23%	·
O=C(COc1ccc2cc(-c3ccccc3)c(=O)oc2c1)NCC1CCC(C(=O)O)CC1 (centres undefined)	9%	i	-2%	-4%	-2%	i
COC(=O)/C=C1/SC(=Nc2ccc(C)cc2C)NC1=O	-1%	i	9%	9%	?	i
O=C(c1cccc(S(=O)(=O)N2CCCC2)c1)N1CCN(c2ccccc2F)CC1	-26%	6.5µM*	-6%	0%	?	i
CCCOc1c(Cl)cc(C(=O)N(Cc2cccc(OC)c2)C2CCS(=O)(=O)C2)cc1Cl (centres undefined)	?	i	·	·	?	i
CCSC1(SCC)N=C(N)C2(C#N)C(c3ccc(OC)c(OC)c3OC)C12C#N (centres undefined)	6.5µM*	?	?	?	8.2µM*	?
SMILES	TDP1 cell CPT	KB-V1 MDR tox	HT1080 IDH1KD tx	HT1080NT lethal	TDP1 cell noCPT	KB-3-1 cytotox
COc1cc(C)nc(NCc2ccccc2)n1	?	i	-11%	0%	?	i
COCCN(C(=S)Nc1cc(C)cc(C)c1)C(C)c1cccs1 (centres undefined)	18µM*	i	0%	3%	?	i
CCC(=O)c1cn([C@H](CCC(OC)OC)CC(=O)OC(C)(C)C)cc1CC	?	i	4%	12%	?	i
Cc1[nH]n(-c2ccccc2)c(=S)c1C=Nc1ccc([N+](=O)[O-])cc1	13µM*	i	?	?	23µM*	i
CCOC(=O)C1CCN(C(=O)c2cccc(S(=O)(=O)N3CCCc4ccccc43)c2)CC1	?	?	-2%	-5%	23µM*	i
CCc1nc2ccc(C(=O)NCCN3CCNC3=O)cn2c1N(C)CCC(C)C	-15%	i	12%	10%	?	i
Cc1ccc(CNC(=O)C2CCN(c3nc(C)cc(C)n3)CC2)cc1	-8%	i	?	24%	-24%	i
CCOc1ccc(NC(=O)C2CCCN(S(=O)(=O)c3cccc4nsnc34)C2)cc1 (centres undefined)	23µM*	?	5%	15%	16µM*	i
O=C(Nc1cccc(C(F)(F)F)c1)c1ccc2sc([C@@H]3O[C@H](CO)[C@H](O)[C@H](O)[C@H]3O)nc2c1	0%	i	6%	2%	-15%	i
O=C(C1CC(=O)N(C2CCCC2)C1)N1CCN(c2cccc(Cl)c2)CC1 (centres undefined)	18µM*	·	-19%	-12%	23µM*	·
O=C(/C=C/c1ccc(O)cc1)c1cccs1	24µM*	·	·	·	24µM*	·
O=C(CCN1C(=O)S/C(=C\c2ccccc2)C1=O)N1CCCCC1	?	i	-1%	0%	?	i
